Reference: PubChem BioAssay (NCI)
The panel holds about 83,000 compounds, 20% with a hit somewhere; the sample as a whole holds those more often.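 Single-dose data. Exposure time 48 hours. Values below 10 considered active.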 The source made the active and inactive calls.

test system: HS 578T breast; assay: NCI-60 one-dose screen, 48 h (100 = growth as untreated, 0 = no growth, -100 = all killed); conditions: 10 µM unless noted
Description: Growth inhibition of the HS 578T human tumor cell line is measured as a screen for anti-cancer activity. Cells are grown in 96 well plates and exposed to the test compound for 48 hours. Compounds are tested at a single concentration, which is 10^-5 M for most compounds. The reported endpoint is percent growth (GI% or GIPRCNT), where numbers from 0 - 100% represent growth inhibition, and numbers from -100% - 0 represent cell death. For example, a value of 40 represents 60% growth inhibition. A value of 0 means no net growth occurred over the course of the experiment. A value of -40 indicates 40% of cells at the beginning of the experiment died by the end of the experiment. A value of -100 means all cells are dead at the end of the experiment.
NCI-60 Human Tumor Cell Lines Screen was performed using the standard one-dose NCI protocol, which is described in more detail at https://dtp.cancer.gov/discovery_development/nci-60/default.htm.
Compounds with GIPRCNT values below 10 were considered active. Activity score was based on GIPRCNT using the following formula: […]
Score is 0 for GIPRCNT values of 100 or above, 50 for GIPRCNT values of 0, and 100 for GIPRCNT values of -100.

SMILES | growth
COc1cc(F)c(-c2nc3c(C)cccc3n2Cc2c(F)cccc2F)c(F)c1 | 91.6% (inactive)
COc1ccc2c(c1)Oc1nc(N)c(C#N)c(N)c1C2Sc1ccc(SC)cc1 (stereo not given) | 67.7% (inactive)
C#CCN(CCCOc1ccc(Cl)cc1Cl)CCCSC(=O)CCCCCN1/C(=C\C=C2/CCCC(/C=C/C3=[N+](CCCCCC(=O)[O-])c4ccccc4C3(C)C)=C2Cl)C(C)(C)c2ccccc21 | 6.47% (active)
CC1CCN(CCCCCOc2ccc3oc4cc(Cl)ccc4c(=O)c3c2)CC1 | 84.8% (inactive)
Nc1ccc(C2=NN(C(=O)c3cc(-c4ccc(Cl)cc4)nc4ccccc34)C(c3ccc(Cl)cc3)C2)cc1 (stereo not given) | 41.8% (inactive)
COc1cc(/C=C/C(=O)/C=C/c2cc3ccc(Cl)cc3n(Cc3ccccc3)c2=O)ccc1O | 43.5% (inactive)
C=C(C)[C@@H]1CC[C@]2(C(N)=O)CC[C@]3(C)[C@H](CC[C@@H]4[C@@]5(C)CCCNC(C)(C)[C@@H]5CC[C@]43C)[C@@H]12 | 74.9% (inactive)
COCCOCCOCc1n(Cc2ccc3ccccc3n2)c2ccccc2[n+]1Cc1ccc2ccccc2n1 | 47.1% (inactive)
C=C(C)[C@@H]1CC[C@]2(C(=O)O)CC[C@]3(C)[C@H](CC[C@@H]4[C@@]5(C)C[C@@H](CC#Cc6ccccc6)C(=O)C(C)(C)[C@@H]5CC[C@]43C)[C@@H]12 | 55.4% (inactive)
CCOC(=O)c1cnn(-c2nc(-c3ccc(F)cc3)c(C#N)c(N3CCOCC3)n2)c1N | 103% (inactive)
N#Cc1ccc(N2Cc3cc(Cl)ccc3OC3=C2C(=O)N(Cc2ccc(F)cc2)C3=O)cc1 | 27% (inactive)
O=C1NC(c2ccc(F)cc2)N=C2C(c3ccccc3)=NOC12 (stereo not given) | 106% (inactive)
Nc1ccc(C(=O)Nc2cccc(C(=O)Nc3ccc4c(O)c(N=Nc5ccc(N=Nc6ccc(S(=O)(=O)O)cc6)cc5)c(S(=O)(=O)O)cc4c3)c2)cc1 | 106% (inactive)
CCCCCCCc1n(Cc2ccc3ccccc3c2)c2ccccc2[n+]1Cc1ccc2ccccc2c1 | -42.7% (active)
C/C(=C\c1cnc(C)s1)[C@@H]1C[C@@H]2O[C@@H]2CCC[C@H](C)[C@H](O)[C@@H](C)C(=O)C(C)(C)[C@@H](O)CC(=O)O1 | 39.1% (inactive)
CC(=O)OC[C@]12CC[C@@H](c3cn(Cc4ccc(Cn5cc([C@@H]6CC[C@]7(COC(C)=O)CC[C@]8(C)[C@H](CC[C@@H]9[C@@]%10(C)CC[C@H](OC(C)=O)C(C)(C)[C@@H]%10CC[C@]98C)[C@@H]67)nn5)cc4)nn3)[C@@H]1[C@H]1CC[C@@H]3[C@@]4(C)CC[C@H](OC(C)=O)C(C)(C)[C@@H]4CC[C@@]3(C)[C@]1(C)CC2 | 97.2% (inactive)
COc1ccc(NC(=O)c2sc3nc(C)c(C(C)=O)cc3c2N)cc1 | 105% (inactive)
COc1cccc(NC(=O)Nc2ccc(Oc3ncnc4[nH]c(C)c(C)c34)cc2)c1 | 84.8% (inactive)
O=C(NC[C@H](O)CN1CCc2ccccc2C1)c1cc(NC2COC2)ncn1 | 122% (inactive)
COc1ccc(C(C)c2cc(OC)c(OC)c(OC)c2)cc1 (stereo not given) | 37.5% (inactive)

SMILES | growth
Cc1ccc2nc3nc4ccc[nH]c4cc3c2c1 | 90.2% (inactive)
CC(C)(C)c1ccc2oc(=O)n(SC(Cl)(Cl)Cl)c2c1 | 119% (inactive)
CN1CCN(C(=O)[C@@]2(C)CC[C@]3(C)CC[C@]4(C)C(=CC[C@@H]5[C@@]6(C)CC[C@H](OC(=O)c7cccnc7)C(C)(C)[C@@H]6CC[C@]54C)[C@@H]3C2)CC1 | 76.8% (inactive)
Nc1c(C(=O)Nc2cccc3ccccc23)sc2nc3c(cc12)CCCCCC3 | 28.6% (inactive)
C#C[C@@]1(O)[C@@H](CO)O[C@@H](n2cc(I)c3c(N)ncnc32)[C@@H]1O | -15.5% (active)
CSc1nc(-c2ccco2)c2c(N)[nH]nc2n1 | 108% (inactive)
COc1ccc(C2N(c3cc(OC)c(OC)c(OC)c3)C(=O)C2(F)F)cc1F (stereo not given) | 21.9% (inactive)
COC(=O)c1ccc2c(c1)n(Cc1ccc3ccccc3c1)c[n+]2Cc1ccc2ccccc2c1 | 67.6% (inactive)
COc1ccc(/C=C/C(=O)C(CC2CCC2)C(=O)/C=C/c2ccc(OC)c(OC)c2)cc1OC | 25.4% (inactive)
CN(C)CCCn1c2c(c3cc(-c4cccc(S(N)(=O)=O)c4)ccc3c1=O)C(=O)c1ccccc1-2 | 99.6% (inactive)
CC[C@]12C=CCN3CC[C@@]4(c5ccc(OC)cc5N(C)[C@H]4[C@@](O)(C(=O)OC)[C@@H]1OC(=O)CCC(=O)O[C@H]1CC[C@H]4[C@@H]5CC[C@H]6CC(=O)CC[C@]6(C)[C@H]5CC[C@]14C)[C@@H]32 | 43.4% (inactive)
CC(=O)Oc1c2c(nc3c1c1ccccc1n3Cc1ccccc1)-c1ccccc1C2 | 94.4% (inactive)
CCO/C=N/S(=O)(=O)c1cc2c(cc1Cl)NC=NS2(=O)=O | 101% (inactive)
NC(=O)c1ccc(C2C3=C(CCCC3=O)OC3=C2C(=O)c2ccccc2C3=O)cc1 (stereo not given) | 67.1% (inactive)
O=C(Nc1ccc2ncnc(Nc3cccc(C(F)(F)F)c3)c2c1)c1cccs1 | 103% (inactive)
C[C@]12CC[C@@H]3c4ccc(O)cc4CC[C@H]3[C@@H]1C[C@H](O)C2 | 57.6% (inactive)
COc1cc(C2CC(c3ccc(Nc4nc(NCCO)nc(NCCO)n4)cc3)=NN2c2cc(Cl)cc(Cl)c2)cc(OC)c1OC (stereo not given) | -14.5% (active)
COc1ccc(-c2cc(-c3nnc(SCC(=O)Nc4ccc(/C(C)=N\O)cc4)n3-c3ccccc3)c3cc(OC)ccc3n2)cc1 | 82.7% (inactive)
COc1cc2cc(c1Cl)N(C)C(=O)C[C@H](OC(=O)[C@H](C)N(C)C(=O)CCS)C[C@]1(C)O[C@H]1[C@H](C)[C@@H]1C[C@@](O)(NC(=O)O1)[C@H](OC)/C=C/C=C(\C)C2 | 20.9% (inactive)
Cc1[nH]c(N=Nc2ccccc2)nc1N=Nc1ccccc1 | 61.5% (inactive)
